{"source": "PubChem BioAssay (Tox21)", "key": {"[1]": {"target": "Cytochrome P450 2C9 (Homo sapiens) (UniProt P11712)", "sequence (P11712 whole entry, looked up)": "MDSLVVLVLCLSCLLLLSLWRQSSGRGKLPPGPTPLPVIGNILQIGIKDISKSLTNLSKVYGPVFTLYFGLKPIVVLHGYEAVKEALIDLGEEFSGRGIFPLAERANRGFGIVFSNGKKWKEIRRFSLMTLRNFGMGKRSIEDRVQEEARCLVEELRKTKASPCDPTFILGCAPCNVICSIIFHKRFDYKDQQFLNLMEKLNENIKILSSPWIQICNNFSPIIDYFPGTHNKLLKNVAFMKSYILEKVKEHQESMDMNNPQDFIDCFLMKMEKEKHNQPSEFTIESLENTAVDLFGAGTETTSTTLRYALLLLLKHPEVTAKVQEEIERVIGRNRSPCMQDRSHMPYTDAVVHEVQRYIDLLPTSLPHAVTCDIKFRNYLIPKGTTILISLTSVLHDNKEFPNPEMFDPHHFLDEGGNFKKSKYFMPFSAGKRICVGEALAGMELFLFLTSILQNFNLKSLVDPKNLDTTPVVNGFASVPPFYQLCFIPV", "experiment": "Cytochrome P450 Family 2 Subfamily C Member 9 (CYP2C9) small molecule antagonists: luciferase reporter qHTS assay (AID 1671198); also: series mostly up to about 120 µM", "method_in_brief": "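Enzyme-substrate mix preincubated with compound 10 min at room temperature; reaction started with NADPH regeneration solution, 1 h 37C. Luminescent luciferin product read after 20 min detection reagent.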"}, "[2]": {"target": "Cytochrome P450 1A2 (Homo sapiens) (UniProt P05177)", "sequence (P05177 whole entry, looked up)": "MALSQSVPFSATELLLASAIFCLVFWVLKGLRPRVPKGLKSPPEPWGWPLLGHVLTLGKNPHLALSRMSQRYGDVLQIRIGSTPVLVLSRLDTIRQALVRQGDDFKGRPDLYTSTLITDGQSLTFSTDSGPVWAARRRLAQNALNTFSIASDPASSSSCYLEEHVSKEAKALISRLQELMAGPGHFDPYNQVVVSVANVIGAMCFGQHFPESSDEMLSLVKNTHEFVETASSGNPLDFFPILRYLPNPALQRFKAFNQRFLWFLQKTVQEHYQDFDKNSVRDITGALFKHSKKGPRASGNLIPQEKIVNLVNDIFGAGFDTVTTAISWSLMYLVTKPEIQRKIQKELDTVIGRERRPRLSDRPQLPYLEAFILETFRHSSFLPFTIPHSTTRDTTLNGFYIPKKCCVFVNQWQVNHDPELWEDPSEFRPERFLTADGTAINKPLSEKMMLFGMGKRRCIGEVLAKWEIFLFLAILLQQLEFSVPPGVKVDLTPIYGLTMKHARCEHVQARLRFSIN", "experiment": "Cytochrome P450 Family 1 Subfamily A Member 2 (CYP1A2) small molecule antagonists: luciferase reporter qHTS assay (AID 1671199); also: potency is read from the fitted curve at half-maximal effect; as to activity change, negative = inhibition: series mostly up to about 120 µM", "method_in_brief": "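Signal from luciferin formed by CYP1A2 from a proluciferin substrate is read as luminescence, expressed in relative luminescence units. Compounds sit with enzyme 10 min, NADPH-driven reaction runs 1 h, all at room temperature.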"}, "[3]": {"target": "Voltage-gated inwardly rectifying potassium channel KCNH2 (Homo sapiens) (UniProt Q12809)", "sequence (Q12809 whole entry, looked up)": "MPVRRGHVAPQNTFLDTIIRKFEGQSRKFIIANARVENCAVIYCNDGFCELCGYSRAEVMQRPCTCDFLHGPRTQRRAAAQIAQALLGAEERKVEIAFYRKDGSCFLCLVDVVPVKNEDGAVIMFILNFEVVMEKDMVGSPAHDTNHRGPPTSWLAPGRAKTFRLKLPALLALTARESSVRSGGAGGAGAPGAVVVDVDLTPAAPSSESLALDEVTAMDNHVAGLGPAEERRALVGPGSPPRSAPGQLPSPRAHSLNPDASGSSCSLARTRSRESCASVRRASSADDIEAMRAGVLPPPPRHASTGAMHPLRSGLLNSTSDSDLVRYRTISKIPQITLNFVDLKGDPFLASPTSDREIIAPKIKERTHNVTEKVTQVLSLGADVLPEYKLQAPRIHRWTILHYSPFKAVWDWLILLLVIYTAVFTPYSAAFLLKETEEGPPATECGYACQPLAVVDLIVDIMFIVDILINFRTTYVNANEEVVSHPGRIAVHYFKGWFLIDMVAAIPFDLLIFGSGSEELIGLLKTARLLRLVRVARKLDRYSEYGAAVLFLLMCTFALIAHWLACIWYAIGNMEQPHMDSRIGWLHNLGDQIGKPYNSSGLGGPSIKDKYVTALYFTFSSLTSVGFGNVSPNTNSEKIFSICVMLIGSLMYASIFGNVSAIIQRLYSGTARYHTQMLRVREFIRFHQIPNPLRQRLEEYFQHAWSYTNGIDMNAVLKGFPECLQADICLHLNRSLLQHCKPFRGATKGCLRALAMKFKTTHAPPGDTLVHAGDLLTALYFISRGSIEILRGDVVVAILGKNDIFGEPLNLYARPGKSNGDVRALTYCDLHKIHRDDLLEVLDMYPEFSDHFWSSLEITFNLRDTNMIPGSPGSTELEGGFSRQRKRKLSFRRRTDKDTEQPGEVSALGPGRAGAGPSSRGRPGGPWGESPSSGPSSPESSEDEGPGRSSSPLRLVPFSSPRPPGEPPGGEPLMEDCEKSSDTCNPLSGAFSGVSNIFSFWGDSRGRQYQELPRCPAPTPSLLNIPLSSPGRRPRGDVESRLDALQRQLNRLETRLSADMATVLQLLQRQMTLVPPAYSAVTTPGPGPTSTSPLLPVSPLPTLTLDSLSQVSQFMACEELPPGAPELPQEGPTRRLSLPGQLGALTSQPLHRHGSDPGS", "experiment": "Human Ether-a-go-go-Related Gene (hERG) channel small molecule antagonists: fluorescence cell-based qHTS assay (AID 1671200);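 also: hERG-expressing U2OS cells given a thallium stimulus after FluxOR II dye loading; series mostly up to about 77 µM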", "method_in_brief": "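Fluorescence at 540 nm emission (480 nm excitation) was recorded kinetically for 2 min at 1-second intervals once the thallium-containing stimulus reached cells previously loaded with FluxOR II dye.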"}, "[4]": {"target": "Cytochrome P450 3A4 (Homo sapiens) (UniProt P08684)", "sequence (P08684 whole entry, looked up)": "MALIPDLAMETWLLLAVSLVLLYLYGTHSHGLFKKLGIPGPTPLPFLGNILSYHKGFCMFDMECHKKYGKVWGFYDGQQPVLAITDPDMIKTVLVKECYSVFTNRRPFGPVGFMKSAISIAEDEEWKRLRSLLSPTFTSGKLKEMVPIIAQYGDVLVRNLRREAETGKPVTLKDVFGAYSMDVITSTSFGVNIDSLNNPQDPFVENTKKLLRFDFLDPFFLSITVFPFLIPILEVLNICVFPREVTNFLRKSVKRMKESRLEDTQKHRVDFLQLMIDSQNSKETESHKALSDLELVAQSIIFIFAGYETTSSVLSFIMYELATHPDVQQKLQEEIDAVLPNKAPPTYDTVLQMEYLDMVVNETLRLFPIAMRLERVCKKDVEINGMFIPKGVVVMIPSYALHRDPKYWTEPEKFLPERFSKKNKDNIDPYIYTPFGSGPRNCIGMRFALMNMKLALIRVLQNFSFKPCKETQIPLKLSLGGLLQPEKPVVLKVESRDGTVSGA", "experiment": "Cytochrome P450 Family 3 Subfamily A Member 4 (CYP3A4) small molecule antagonists: luciferase reporter qHTS assay (AID 1671201); also: series mostly up to about 120 µM", "method_in_brief": "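qHTS, 1536-well. CYP3A4 + proluciferin substrate, cpd 10 min RT → NADPH regen 1 h RT → detection reagent 20 min → luminescence (RLU). Ketoconazole positive control.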"}}, "note": "Results filed as inconclusive are left out. Where a call stands in place of a potency, no number is given. Unmarked numbers belong to inactive results. Activity calls are given as the source filed them. Calls follow the shape of the dose curve; as a rule, active = well fitted curve in the direction sought with a large enough effect in the repeat runs; inconclusive = weak or mixed curves; inactive = no such curve, though single readings can be large; an effect the other way counts as inactive or inconclusive. Also: nearly all actives have a fitted effect of over 50% in size.", "data": [{"smiles": "CC(=O)c1cnccn1", "values": [{"measurement": "Potency", "setting": "[1]", "value": "inactive"}, {"measurement": "Potency", "setting": "[2]", "value": "inactive"}, {"measurement": "Potency", "setting": "[3]", "value": "inactive"}, {"measurement": "Potency", "setting": "[4]", "value": "inactive"}]}, {"smiles": "O=S(=O)(O)c1cccc2ccccc12", "values": [{"measurement": "Potency", "setting": "[3]", "value": "inactive"}, {"measurement": "Potency", "setting": "[4]", "value": "inactive"}]}, {"smiles": "O=S(=O)(O)c1cc(O)c(O)c(S(=O)(=O)O)c1", "values": [{"measurement": "Potency", "setting": "[1]", "value": "inactive"}, {"measurement": "Potency", "setting": "[3]", "value": "inactive"}, {"measurement": "Potency", "setting": "[4]", "value": "inactive"}]}, {"smiles": "NO", "values": [{"measurement": "Potency", "setting": "[3]", "value": "inactive"}]}, {"smiles": "CCCCN1C=CN(C)C1", "values": [{"measurement": "activity change, negative = inhibition", "setting": "[3]", "value": "-0.505% [at 15.8 µM]"}]}, {"smiles": "CN(C)CCCCCCN(C)C", "values": [{"measurement": "Potency", "setting": "[3]", "value": "inactive"}]}, {"smiles": "Nc1ccn([C@@H]2O[C@H](CO)[C@@H](O)C2O)c(=O)n1", "note": "(stereo partly specified)", "values": [{"measurement": "Potency", "setting": "[1]", "value": "inactive"}, {"measurement": "Potency", "setting": "[3]", "value": "inactive"}, {"measurement": "Potency", "setting": "[4]", "value": "inactive"}]}, {"smiles": "c1ccc(Cc2ccccc2)cc1", "values": [{"measurement": "Potency", "setting": "[2]", "value": "35.6 µM (active)"}, {"measurement": "Potency", "setting": "[3]", "value": "inactive"}, {"measurement": "Potency", "setting": "[4]", "value": "inactive"}]}, {"smiles": "C=COC(=O)C(C)(CC)CCC(C)C", "note": "(stereo unspecified)", "values": [{"measurement": "Potency", "setting": "[1]", "value": "inactive"}, {"measurement": "Potency", "setting": "[3]", "value": "inactive"}]}, {"smiles": "CCN[C@H]1C[C@H](C)S(=O)(=O)c2sc(S(N)(=O)=O)cc21", "values": [{"measurement": "Potency", "setting": "[1]", "value": "inactive"}, {"measurement": "Potency", "setting": "[2]", "value": "inactive"}, {"measurement": "Potency", "setting": "[3]", "value": "inactive"}, {"measurement": "Potency", "setting": "[4]", "value": "inactive"}]}, {"smiles": "C1CCC2=NCCCN2CC1", "values": [{"measurement": "Potency", "setting": "[3]", "value": "inactive"}]}, {"smiles": "NC(=O)N1c2ccccc2CC(=O)c2ccccc21", "values": [{"measurement": "Potency", "setting": "[2]", "value": "3.23 µM (active)"}, {"measurement": "Potency", "setting": "[3]", "value": "inactive"}]}, {"smiles": "Nc1ccccn1", "values": [{"measurement": "Potency", "setting": "[3]", "value": "inactive"}]}, {"smiles": "CCCCCC(=O)OCCc1ccccc1", "values": [{"measurement": "Potency", "setting": "[3]", "value": "inactive"}, {"measurement": "Potency", "setting": "[4]", "value": "inactive"}]}, {"smiles": "Nc1ccn([C@@H]2O[C@H](CO)[C@@H](O)[C@@H]2O)c(=O)n1", "values": [{"measurement": "Potency", "setting": "[2]", "value": "inactive"}, {"measurement": "Potency", "setting": "[3]", "value": "inactive"}, {"measurement": "Potency", "setting": "[4]", "value": "inactive"}]}, {"smiles": "Cc1c(N)c(=O)n(-c2ccccc2)n1C", "values": [{"measurement": "Potency", "setting": "[3]", "value": "inactive"}]}, {"smiles": "CNCC(O)c1ccc(O)c(O)c1", "note": "(stereo unspecified)", "values": [{"measurement": "Potency", "setting": "[3]", "value": "inactive"}]}, {"smiles": "C=COCC1CCC(COC=C)CC1", "note": "(stereo unspecified)", "values": [{"measurement": "Potency", "setting": "[1]", "value": "inactive"}, {"measurement": "Potency", "setting": "[2]", "value": "inactive"}, {"measurement": "Potency", "setting": "[3]", "value": "inactive"}, {"measurement": "Potency", "setting": "[4]", "value": "inactive"}]}, {"smiles": "CC(C)=CCC/C(C)=C/C#N", "values": [{"measurement": "Potency", "setting": "[1]", "value": "inactive"}, {"measurement": "Potency", "setting": "[3]", "value": "inactive"}, {"measurement": "Potency", "setting": "[4]", "value": "inactive"}]}, {"smiles": "CCN[C@@H]1C[C@H](N)[C@@H](OC2OC(CN)=CCC2N)[C@H](O)[C@H]1O[C@H]1OC[C@](C)(O)[C@H](NC)[C@H]1O", "note": "(stereo partly specified)", "values": [{"measurement": "activity change, negative = inhibition", "setting": "[3]", "value": "-0.868% [at 0.29 µM]"}]}, {"smiles": "CN1CCC(=C2c3ccccc3CCc3cccnc32)CC1", "values": [{"measurement": "Potency", "setting": "[3]", "value": "inactive"}]}, {"smiles": "CCC(C)(CCCC(C)C)OC(C)=O", "note": "(stereo unspecified)", "values": [{"measurement": "Potency", "setting": "[2]", "value": "inactive"}, {"measurement": "Potency", "setting": "[3]", "value": "inactive"}, {"measurement": "Potency", "setting": "[4]", "value": "inactive"}]}, {"smiles": "Cc1ccc(C(=O)Nc2ccc(S(=O)(=O)O)c3cc(S(=O)(=O)O)cc(S(=O)(=O)O)c23)cc1NC(=O)c1cccc(NC(=O)Nc2cccc(C(=O)Nc3cc(C(=O)Nc4ccc(S(=O)(=O)O)c5cc(S(=O)(=O)O)cc(S(=O)(=O)O)c45)ccc3C)c2)c1", "values": [{"measurement": "Potency", "setting": "[1]", "value": "inactive"}, {"measurement": "Potency", "setting": "[3]", "value": "inactive"}, {"measurement": "Potency", "setting": "[4]", "value": "inactive"}]}, {"smiles": "c1coc(CNc2ncnc3nc[nH]c23)c1", "values": [{"measurement": "Potency", "setting": "[3]", "value": "inactive"}]}, {"smiles": "CC(=O)C1CCCCC1=O", "note": "(stereo unspecified)", "values": [{"measurement": "Potency", "setting": "[2]", "value": "inactive"}, {"measurement": "Potency", "setting": "[3]", "value": "inactive"}]}, {"smiles": "NCCCC(N)(C(=O)O)C(F)F", "note": "(stereo unspecified)", "values": [{"measurement": "Potency", "setting": "[3]", "value": "inactive"}]}, {"smiles": "COC(=O)C1=C(C)NC(C)=C(C(=O)OC(C)C)C1c1cccc2nonc12", "note": "(stereo unspecified)", "values": [{"measurement": "Potency", "setting": "[3]", "value": "inactive"}]}, {"smiles": "COc1cc(-c2ccc(=O)[nH]n2)ccc1OC(F)F", "values": [{"measurement": "Potency", "setting": "[3]", "value": "inactive"}]}, {"smiles": "CCCCCCC1CCC(=O)O1", "note": "(stereo unspecified)", "values": [{"measurement": "Potency", "setting": "[3]", "value": "inactive"}, {"measurement": "Potency", "setting": "[4]", "value": "inactive"}]}, {"smiles": "CCCCCCCCCCCCCCC(=O)O", "values": [{"measurement": "Potency", "setting": "[2]", "value": "35.7 µM (active)"}, {"measurement": "Potency", "setting": "[3]", "value": "inactive"}, {"measurement": "Potency", "setting": "[4]", "value": "inactive"}]}, {"smiles": "COc1cc(C)nc(-n2nc(C)cc2OC)n1", "values": [{"measurement": "Potency", "setting": "[3]", "value": "inactive"}]}, {"smiles": "O=S(=O)(O)c1cccc2c(S(=O)(=O)O)cccc12", "values": [{"measurement": "Potency", "setting": "[2]", "value": "79.5 µM (active)"}, {"measurement": "Potency", "setting": "[3]", "value": "inactive"}, {"measurement": "Potency", "setting": "[4]", "value": "inactive"}]}, {"smiles": "CC(C)C[C@@H](N)C(=O)O", "values": [{"measurement": "activity change, negative = inhibition", "setting": "[3]", "value": "1.04% [at 15.8 µM]"}]}]}
